AmpC no deterg: AmpC beta-lactamase inhibition without detergent. P00811. AmpC nitrocefin hydrolysis, absorbance 480 nm, 0.0001% Triton. Potency, µM (top dose mostly 57.1 µM), most hits filed as inhibitors. 0.52% of 330,000 active. AID 485341; also: nearly all actives have a fitted effect of over 20% in size
Target sequence (P00811 whole entry, looked up): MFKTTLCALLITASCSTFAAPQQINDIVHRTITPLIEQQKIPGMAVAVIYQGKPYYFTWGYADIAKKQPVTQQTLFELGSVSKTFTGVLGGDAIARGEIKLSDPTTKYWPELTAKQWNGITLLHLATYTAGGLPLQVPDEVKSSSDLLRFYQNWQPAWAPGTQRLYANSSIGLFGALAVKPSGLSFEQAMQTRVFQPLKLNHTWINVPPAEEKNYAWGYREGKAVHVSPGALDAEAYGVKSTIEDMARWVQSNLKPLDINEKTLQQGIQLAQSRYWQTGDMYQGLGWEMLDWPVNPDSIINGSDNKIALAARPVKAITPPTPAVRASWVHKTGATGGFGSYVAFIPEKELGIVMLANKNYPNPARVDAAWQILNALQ
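20 mM phosphate pH 7.0 + 0.01% (detergent screen) or 0.0001% Triton X-100; 5.3 nM AmpC reagent; cpd preinc 15 min RT; nitrocefin (800 uM stock) to start; A480 q20 s × 4 min; Activity was normalised to no-enzyme and no-compound control wells.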
AmpC inh detg: inhibitors of E. coli AmpC beta-lactamase with detergent; P00811; AmpC hydrolysis of nitrocefin, absorbance 480 nm, 0.01% Triton; Potency, µM (series often up to 114 µM), usual class: inhibitors; 0.041% of 370,000 active; AID 485294; also: nearly all actives have a fitted effect of over 25% in size
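AmpC (5.3 nM in the dispensed reagent) in 20 mM phosphate pH 7.0 with 0.01% (detergent screen) or 0.0001% Triton X-100 was preincubated with compounds for 15 min at room temperature. Nitrocefin was then added from an 800 uM solution, and hydrolysis was followed at 480 nm.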
RE007 growth inh: less growth of the S. pombe RE007 Vpr strain; Potency, µM (titrated, usually from 92.2 µM), most hits filed as inhibitors; AID 651644; S. pombe RE007 Vpr strain, BacTiter-Glo ATP luminescence, 24 h; 0.21% of 360,000 active; active = well fitted falling curve with a large enough effect; inconclusive = small, poorly fitted or top-dose-only effect; inactive = no such curve, though single readings can be large or run the other way; also: nearly all actives have a fitted effect of over 50% in size
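Fission yeast strain RE007, carrying one chromosomally integrated HIV-1 vpr copy, was seeded at OD 0.01 in PMG+AL medium with 23 nL pinned compound. After 24 h at 30 °C and 99% humidity, viability was read by BacTiter-Glo luminescence.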
Sm TGR block: S. mansoni TGR enzyme inhibition; Q962Y6; purified TGR, DTNB reduction, TNB absorbance 405 nm; Potency, µM (top dose mostly 114 µM), actives largely listed as inhibitors; 3% of 360,000 active; also: nearly all actives have a fitted effect of over 60% in size
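Kinetic colorimetric format: TGR-catalysed, NADPH-driven DTNB reduction monitored via TNB absorbance. Enzyme dispensed at 20 nM; compound exposure 15 min at room temperature before reaction start.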
Giardia FBPA inh: Giardia lamblia aldolase inhibition. A8B2U2. purified Giardia FBPA. Potency, µM (doses to about 59.6 µM), most hits filed as inhibitors. 0.71% of 290,000 active. AID 2451; also: nearly all actives have a fitted effect of over 55% in size
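Giardia FBPA (40 nM reagent) was preincubated 10 min at RT with compound (up to 57.5 uM final), then substrate plus GAPDH/TPI/NAD/arsenate coupling system with diaphorase/resazurin was added; resorufin fluorescence (525/598 nm) was read after 20 min.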
A number is an active result; – = inactive; ? = inconclusive; · = no result shown; ! = not confirmed by another sample; [ ] = remark or other dose. A selection: hits, their analogues and other compounds. The true share with any hit is near 3.4%. Unless noted, calls follow the shape of the dose curve; as a rule, active = well fitted curve in the direction sought with a large enough effect; inconclusive = small, poorly fitted or top-dose-only effect, or another doubt; inactive = no such curve, though single readings can be large; an effect the other way counts as inactive or inconclusive.

SMILES	AmpC no deterg	AmpC inh detg	RE007 growth inh	Sm TGR block	Giardia FBPA inh
Cc1ccc(CCNc2nc3c(S(=O)(=O)c4ccccc4)nnn3c3ccsc23)cc1	·	–	·	32µM	·
CC(C)NC(=O)C1(C)CCCN1Cc1ccccc1 (centres undefined)	·	·	–[18.4 µM]	·	·
CCN1C(=O)/C(=C/C=C2/Sc3ccc4ccccc4c3N2CCO)SC1=S	–	–	–	–	–
Cc1ccc(CCN2CC(C(=O)NCc3ccco3)CC2=O)cc1 (centres undefined)	–	–	–	44.7µM	–
NS(=O)(=O)c1ccc(NC(=S)NCCc2ccccc2)cc1	–	–	–	·	?
CCOc1ccc2c(c1)c(C(C)=O)c(C)n2Cc1ccco1	–	–	–	10µM	–
O=[N+]([O-])c1ccccc1-c1ccc(/C=N/n2cnnc2)o1	–	–	–	–	–
C=CCNC(=S)Nc1cccc2ccccc12	–	–	–	–	16µM
COc1ccc(S(=O)(=O)N2CCCN(CC(=O)Nc3ccccc3F)CC2)cc1	–	–	–	–	–
O=[N+]([O-])c1cc(-c2ccc(/C=N\n3cnnc3)o2)cc([N+](=O)[O-])c1	?	–	–	40µM	–
Cc1ccccc1NC(=O)c1sc2nc3c(cc2c1N)CN(Cc1ccccc1)CC3	·	–	·	79.4µM	·
O=C(O)c1ccc(N/N=C/C(Br)=C/c2ccccc2)cc1	–	–	–	1.1µM	–
O=C(O)C1CCN(C(=O)CCc2ccccc2)CC1	–	–	–	–	–
CC(=O)c1ccc(N2CCN(CC(=O)Nc3ccc(N4CCOCC4)cc3)CC2)cc1	–	–	·	–	–
CCOP(=O)(OCC)/C(C#N)=C/c1ccoc1	–	–	–	45µM	–
Cc1cc(C)cc(N2C(=O)C=CC2=O)c1	·	·	3.2µM	·	·
Cc1cccc(NC(=O)c2ccc(-c3ccccc3[N+](=O)[O-])o2)c1	–	–	–	3.5µM	–
COC(=O)c1cc(NC(=O)c2cccc(C(F)(F)F)c2)c(=O)oc1C/C=N/OCc1cccc(Cl)c1Cl	7.9µM	–	–	–	–
COc1ccccc1NC(=O)NCc1ccc(C)n1C	–	–	–	39.8µM	–
C(=N\Nc1nc2ccccc2[nH]1)/c1ccccn1	–	?	?	–	?
CN(C)S(=O)(=O)c1cc(NC(=O)CN2CCN(c3ccc(O)cc3)CC2)ccc1Cl	–	–	–	79µM	?
Cc1cc(C)nc(NC(=O)c2cccc([N+](=O)[O-])c2C)n1	–	–	–	–	–
CCOc1ccc(N2CC(C(=O)NCc3ccco3)CC2=O)cc1 (centres undefined)	–	–	–	–	–
CC1CCC2C(=O)N(c3ccccc3OC(=O)c3ccccc3)C(=O)C2C1 (centres undefined)	–	–	–	–	–
O=C(C[C@H]1C[C@H](C(=O)N2CCCCC2)[C@@]2(CCc3ccccc3)c3[nH]c4cc(-c5ccco5)ccc4c3CCN2C1=O)NCc1cccc(C(F)(F)F)c1	–	·	–	·	·
SMILES	AmpC no deterg	AmpC inh detg	RE007 growth inh	Sm TGR block	Giardia FBPA inh
C=C1C(=O)O[C@@H]2C[C@@H](C)[C@@H]3C=CC(=O)[C@@]3(C)[C@@H](O)[C@H]12	–	–	–[18.4 µM]	25µM	–
O=c1c(Cl)c(Nc2cccc(Cl)c2)cnn1-c1nc2ccccc2s1	?	–	–	?	–
COC1(OC)C(/C=C/c2ccc(Cl)cc2)C(C#N)(C#N)C1(OC)OC (centres undefined)	–	–	–	–	–
Cc1ccc(CNS(=O)(=O)c2ccc(F)c(F)c2)n1C	–	–	–	20µM	–
CCOc1ccccc1N1CC(C(=O)Nc2cccc(S(=O)(=O)N3CCCCC3)c2)CC1=O (centres undefined)	–	–	–	–	–
O=C(c1ccc(Cn2cc(Br)cn2)o1)n1cccn1	0.5µM	–	–	–	–
COc1ccc(-c2nc(CS(=O)CC(=O)NC3CCCC(C)C3C)c(C)o2)cc1OC (centres undefined)	–	–	–	13µM	–
CCOC(=O)C1CCN(C(=O)CN(Cc2ccccc2)S(C)(=O)=O)CC1	–	–	–	–	–
CCCCNC(=S)Nc1cccc(S(=O)(=O)NC2=NCCC2)c1	–	–	–	40µM	·
O=C(NC(=S)Nc1ccc2[nH]c(=O)[nH]c2c1)c1cccc(F)c1	–	–	–	2.82µM	?
CCc1ccc(NC(=O)C(C)Sc2nc(-c3ccco3)c(C#N)c(=O)[nH]2)cc1 (centres undefined)	–	–	–	40µM	–
C=CCc1c(C)nc(-c2ccccc2)nc1N/N=C(\C)c1ccccc1	28µM	?	–	–	?
Cc1cccc(NC(=O)c2cccc(S(=O)(=O)N3CCc4ccccc4C3)c2)n1	–	?	–	–	·
S=C(NCCc1ccccc1)Nc1ccccc1Cl	–	–	–	–	–
COC(=O)c1cccc(-n2c(CCC(=O)O)ccc2-c2ccc(OC)cc2)c1	·	–	·	13µM	·
Cc1cccc(NC(=S)Nc2ccccn2)c1C	–	–	–	–	–
COc1ccc(NC(=O)c2ccc([N+](=O)[O-])o2)cc1	–	–	?	?	–
Cc1cccc(C(=O)OCC(=O)N2CCCC2=O)c1O	–	–	2µM	–	·
O=C(Nc1ccccc1)OCCNC(=O)c1cccc(Cl)c1	–	–	–	–	–
Cc1ccc(C)c(OCC(=O)NCC(C)(C)N2CCOCC2)c1	–	–	–	–	·
O=C(NCc1ccc(F)cc1)C(c1ccccc1)N(C(=O)c1csnn1)C1CCCC1 (centres undefined)	–	–	–	–	–
COc1ccc(CN2C(=O)NC(=O)/C(=C\c3cc(OC)c(OC)c(OC)c3)C2=O)cc1	–	?	–	13µM	–
CC(=O)Nc1ccc(C(=O)Nc2nc(-c3ccccn3)cs2)cc1	–	–	?	?	?
O=C(CSCc1ccco1)c1ccc(Cl)s1	?	?	·	28.2µM	–
CS(=O)(=O)N(CC(=O)NCCSCc1c(F)cccc1Cl)c1cccc([N+](=O)[O-])c1	–	–	–	·	–

Screens as filed in PubChem BioAssay.
